# Most compounds without a hit are left out; they make up all but 2.4% or so of the library.
# D2 ag-1: HTS Assay for Allosteric Agonists of the Human D2 Dopamine Receptor: Primary Screen for Agonists; HEK293 T-REx D2 cells, calcium flux agonist mode; activation, % at 2 µM; 0.53% of 340,000 active;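 active means activation over 3 SD above normal in the single-dose calcium agonist read, cut at about 30% in these data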
# Target sequence (P14416 whole entry, looked up): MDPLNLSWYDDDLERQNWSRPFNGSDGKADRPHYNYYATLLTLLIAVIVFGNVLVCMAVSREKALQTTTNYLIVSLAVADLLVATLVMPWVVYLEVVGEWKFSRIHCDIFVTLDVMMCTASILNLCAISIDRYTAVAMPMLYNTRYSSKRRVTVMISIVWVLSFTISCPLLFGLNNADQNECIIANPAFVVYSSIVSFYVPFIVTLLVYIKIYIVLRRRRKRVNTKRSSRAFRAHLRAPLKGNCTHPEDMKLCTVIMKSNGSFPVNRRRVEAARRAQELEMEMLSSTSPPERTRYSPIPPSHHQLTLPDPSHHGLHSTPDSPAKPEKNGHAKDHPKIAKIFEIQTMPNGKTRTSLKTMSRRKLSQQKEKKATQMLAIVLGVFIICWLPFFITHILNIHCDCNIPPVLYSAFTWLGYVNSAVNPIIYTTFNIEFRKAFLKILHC
#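 HEK293 Trex D2 cells, tetracycline-induced, o/n 30 C 5% CO2; no-wash Ca dye, RT 30–90 min; 10-cycle baseline, 23 nl cpd added, kinetic Ca read 180 s; agonist hits = positive Ca response.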
# D2 antagonist: HTS Assay for Allosteric Antagonists of the Human D2 Dopamine Receptor: Primary Screen for Antagonists; D(2) dopamine receptor (Homo sapiens), P14416; HEK293 TREx D2 cells, calcium flux, dopamine EC80; inhibition, % at 10 µM; 2% of 340,000 active; in the data active means inhibition above about 30%; inactive means below that, where a call was filed
#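 Overnight-induced (tetracycline, 30 C) HEK293 T-REx cells carrying force-coupled D2 receive a no-wash calcium dye, then compound, then EC80 dopamine at 180 s; signals are read kinetically throughout.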
# D2 ag-2: Beta-Arrestin HTS for Positive Allosteric Modulators of the Human D2 Dopamine Receptor: Agonists; DiscoveRx PathHunter D2 beta-arrestin, luminescence, 90 min; 100% = 57 uM dopamine signal; D(2) dopamine receptor (Homo sapiens), P14416; activation, % (no concentration beside the values); 0.084% of 360,000 active; in the data active means activation above about 40%; inconclusive means between about 15% and that limit
#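 Agonist mode: compounds alone added to overnight-plated D2 PathHunter cells for 90 min at 37 C, with 57 uM final dopamine (EC100) defining full response. Beta-arrestin recruitment detected by chemiluminescent reagent, read after 1 h at ambient temperature.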
# D2 PAM-1: Beta-Arrestin HTS for Positive Allosteric Modulators of the Human D2 Dopamine Receptor: Potentiators. AID 624464, 2012. DiscoveRx D2 beta-arrestin cells, luminescence, 90 min; 100% = 57 uM dopamine signal. potentiation, % (concentration not given with the values). D(2) dopamine receptor (Homo sapiens), P14416. 0.23% of 360,000 active; in the data active means potentiation above about 50%; inconclusive means mostly about 30% to 49%
#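 D2 cells co-treated with compound plus 50 nM dopamine (EC20) for 90 min at 37 deg C to detect potentiation. Beta-arrestin recruitment was read as enzyme-fragment luminescence after 1 h at ambient temperature. Full response was set by 57 uM dopamine.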
# D2 PAM-2: HTS Assay for Positive Allosteric Modulators of the Human D2 Dopamine Receptor: Primary Screen for Potentiators; D(2) dopamine receptor (Homo sapiens), P14416; HEK293 T-REx D2, calcium flux, EC20 dopamine potentiation; potentiation, % at 10 µM; 0.34% of 340,000 active; AID 485347, 2010;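 active means potentiation over 3 SD above the plate norm, cut at about 30% in these data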
#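 Primary screen. Calcium kinetics in induced HEK293 T-REx D2 cells: compound pre-addition 180 s, EC20 dopamine, 180 s more.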
# Numbers stand for hits; i = inactive; ? = inconclusive; nt = not tested or not shown; ! = a repeat was not active.
SMILES,D2 ag-1,D2 antagonist,D2 ag-2,D2 PAM-1,D2 PAM-2
CC[C@H]1C(=O)[C@@H](Cc2ccccc2)[C@@H]2CCN3C(=O)CCC[C@H]1[C@H]23,nt,nt,i,i,nt
O=C(Cn1c(=O)c2ccccc2n(CC(=O)Nc2ccc(F)cc2F)c1=O)NCCc1ccccc1,i,nt,nt,nt,i
Cc1cc(C)cc(NS(=O)(=O)c2c(C)nc3scc(C)n3c2=O)c1,nt,nt,nt,nt,i
O=c1[nH]c(-[n+]2ccccc2)c(/C=N/NC([S-])=Nc2ccccc2)s1,30,i,i,i,i
Cc1cc(=O)n(CC(C)O)c(O)c1C#N (configuration not stated),i,i,i,62,i
CCC1CCc2sc(C(=O)NC3CCN(Cc4ccccc4)CC3)cc2C1 (configuration not stated),i,77,i,i,i
Cc1cc2nc3s/c(=C/c4ccc(-c5ccccc5C(=O)O)o4)c(=O)n3c2cc1C,70,34,i,i,i
CCn1c(=O)c2sccc2n2c(CCCC(=O)N3CCN(c4cc(C)ccc4C)CC3)nnc12,i,nt,nt,nt,i
N#Cc1cc(S(=O)(=O)c2ccccc2)c(N)[nH]c1=O,i,86,i,i,i
CC(=O)Nc1ccc(C(=O)COC(=O)c2c(C)noc2C)c(F)c1,i,i,i,i,i
Cc1ccc(CNC(=O)C2CCN(S(=O)(=O)c3ccc4[nH]c(=O)ccc4c3)CC2)cc1,i,nt,nt,nt,i
COc1ccc(/C=C2\COc3ccccc3C2=O)cc1OC,i,i,i,i,i
O=C(O)/C=C/C(=O)N1CCN(S(=O)(=O)c2cccc(C(F)(F)F)c2)CC1,i,31,i,?,i
O=C(CNC(=O)c1cccs1)N/N=C/c1c(F)cccc1Cl,i,31,i,i,i
Cc1ccccc1N1CCN(C2CCCN(C(=O)CSc3ccccn3)C2)CC1 (configuration not stated),nt,nt,i,i,nt
O=C1CC2(CCCC2)CC(=O)N1CCCCN1CCN(c2ncccn2)CC1,i,87.9,i,i,i
CCCCCOP(=O)(OCCCCC)C1(NS(=O)(=O)c2ccccc2)C=CC(=O)c2ccccc21 (configuration not stated),i,i,?,90,i
CCCC[n+]1ccn(-c2nc3c([N+](=O)[O-])cccc3n2C)c1,i,34,i,i,i
Cc1ccc(CN2COc3ccc4c(C)cc(=O)oc4c3C2)cc1,i,nt,nt,nt,i
Cn1c(CN2CCCCC2)nc2cc(NC(=O)c3ccc(Cl)cc3)ccc21,33!,31,i,i,i
Cc1cc(NC(=O)c2cc(-c3cccs3)nc3ccccc23)no1,i,37,i,i,i
O=C(c1ccccc1O)N1N=C(C(F)(F)F)CC1(O)c1ccc([N+](=O)[O-])cc1 (configuration not stated),i,i,i,i,i
COc1ccc(Cl)cc1NC(=O)CN(C)C(=O)c1cc2c(F)cccc2s1,i,31,i,i,i
Cc1nc(/N=C(\N)NC(=O)c2ccccc2)nc2ccccc12,i,i,i,i,i
CCCCN(C)CCNC(=O)c1cc2c(-c3ccccc3F)nn(C)c2s1,32,i,i,i,i
SMILES,D2 ag-1,D2 antagonist,D2 ag-2,D2 PAM-1,D2 PAM-2
COc1ccccc1C(=O)c1cn(CC(=O)Nc2ccccc2F)c2nc(C)ccc2c1=O,nt,nt,nt,nt,i
CCNC(=S)NC1CC2CCCC(C1)N2CCc1ccccc1 (configuration not stated),i,i,i,i,i
CCn1nnnc1-c1ccc(OC)c(S(=O)(=O)NCc2ccccc2)c1,i,33,i,i,i
COc1ccc(NS(=O)(=O)c2ccc(NC(=O)c3ccccn3)cc2)cc1,i,i,i,i,73
CCCCCCN(C(=O)CCCCCN1C(=O)NC(c2ccc(-c3ccccc3)cc2)C(C(=O)OCc2ccccc2)=C1C)C(C(=O)NCCCC)c1ccccn1 (configuration not stated),i,31,nt,nt,i
CCOc1cccc2sc(Cl)nc12,i,i,i,i,i
Cn1cccc1-c1cc(C(=O)N/N=C/c2cc(Br)ccc2O)[nH]n1,nt,nt,i,i,nt
O=C(Cn1cnc2c(nnn2-c2ccccc2)c1=O)NCCc1ccccc1,i,i,i,i,55.5

# Compound activity from PubChem.
